Hit rate of the full screen: of about 1,100 compounds, about 760 (69%) were called active. No rule for the calls is given here. The set was probably picked from earlier hits. The list shows a part of the results.
Test: M. tuberculosis growth inhibition, HTS (AID 1259417);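 also: bacteria grown with compound for 5 days at 37 °C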
Details: stronger effect = higher value, concentration not given here
[1] = M. tuberculosis DsRed fluorescence growth inhibition
[2] = M. tuberculosis growth inhibition

SMILES	inhibition [1]	inhibition [2] [%]
Cn1c(Sc2cnn(-c3ccccc3)c(=O)c2Br)nnc1-c1ccccc1	49.6% (active)	70.7
N#CCCN(Cc1ccccc1)C(=S)NC(=O)c1ccccc1	-2.05% (inactive)	0.14
N#Cc1ccc(NC(=O)CSc2ccc(Cl)cc2)cc1	10.6% (active)	56.7
Brc1ccc2ncnc(Nc3ccc(N4CCCC4)cc3)c2c1	100% (active)	99.7
COC(=O)c1ccc(NC(=O)CSc2nnc(Cc3ccc(OC)cc3)o2)cc1	18.7% (active)	53.1
O=C1C(Cl)=C(Nc2ccccc2O)C(=O)N1c1ccccc1	96% (active)	94.9
CCC(=Cc1sc2ccc(OC)cc2[n+]1CCO)C=C1Sc2ccc(OC)cc2N1CCO	9.54% (inactive)	21
Cc1ccc(NC(=O)CC2COc3ccccc3O2)cc1Cl (stereo not given)	2.96% (inactive)	-10.1
CC(C)(C)c1ccc(OCCN2C(=O)C(=O)c3cc(Br)ccc32)cc1	-0.55% (inactive)	-12
Cn1c(Sc2ccc([N+](=O)[O-])c3cccnc23)nnc1-c1ccccc1	12% (inactive)	20.3
O=C(OCn1nnc2ccccc2c1=O)c1ccco1	20.6% (active)	47
Cc1cc(C(=O)Oc2ccc(Cc3ccccc3)cc2)ccc1[N+](=O)[O-]	41.1% (active)	39.3
COc1cccc(OCCNC(=O)c2cc([N+](=O)[O-])cc([N+](=O)[O-])c2)c1	98.1% (active)	95.3
Nc1ccccc1Nc1ccccc1	98.6% (active)	98.4
COC(=O)COc1ccc(NC(=O)c2ccccc2C)cc1	83.1% (active)	93.5
COc1ccccc1-c1coc2cc(OCC(=O)OCc3ccccc3)ccc2c1=O	36.9% (active)	64.7
O=c1cnnc(NN=Cc2cc(Br)ccc2O)[nH]1	100% (active)	98.8
CCOc1cc(CNCCO)cc(Br)c1OCc1ccc(Cl)cc1Cl	37.7% (active)	41.3
Clc1ccc2c(c1)C1=C(C(c3ccncc3)O2)C(c2ccc(Br)cc2)n2ncnc2N1 (stereo not given)	96% (active)	93.9
O=C(Nc1ccn(Cc2ccc(Cl)cc2)n1)c1ccc2c(c1)OCO2	100% (active)	99.3
Cc1cc(C)cc(NC(=O)COc2cccc(C=O)c2)c1	4.11% (inactive)	13.2
CCCC(=O)Nc1nnc(-c2ccc(C)cc2C)o1	2.17% (inactive)	26.4
O=C(Nc1nnc(-c2ccc3c(c2)CCCC3)o1)c1cc(Cl)sc1Cl	52.2% (active)	48.6

SMILES	inhibition [1]	inhibition [2] [%]
Cc1cccc(OCc2nnc(SCC(=O)OC3CCCCC3)o2)c1	82.9% (active)	94.9
Cc1ccc2nc(NNC(=O)c3cc4ccccc4oc3=O)sc2c1	-1.04% (inactive)	10.6
COC(C)(C)C#CC(=O)c1cccc2ccccc12	100% (active)	98.9
CCC(C)c1ccc(O)c(NC(=S)NC(=O)c2cccnc2)c1 (stereo not given)	99.4% (active)	99.7
CCOC(=O)C(C)Sc1ncnc2c1cnn2-c1ccc(F)cc1 (stereo not given)	26.4% (active)	87.2
NC(=O)c1c(NC(=O)c2cc(Cl)ccc2Cl)sc2c1CCCCCC2	-5.89% (inactive)	-25.5
N#Cc1ccc(C(=O)Nc2nnc(-c3ccc4c(c3)CCCC4)o2)cc1	83.6% (active)	91.1
O=C(NCC1COc2ccccc2O1)c1ccc(NC(=O)C2COc3ccccc3O2)cc1 (stereo not given)	0.302% (inactive)	-8.66
Cc1ccc(Oc2cc(NC(=O)CCCn3nc(C)c([N+](=O)[O-])c3C)cc([N+](=O)[O-])c2)cc1	0.414% (inactive)	-13.5
O=C(Nc1ccc2c(c1)CCC2)c1ccc(Br)s1	25.5% (inactive)	10.7
CCOC(=O)COc1ccc(OCc2ccccc2)cc1	1.21% (inactive)	-7.23
Cc1cc(-c2csc(Nc3ccc(S(N)(=O)=O)cc3)n2)ccc1F	12% (inactive)	9.99
CCCCNC(=O)COC(=O)c1cc(Br)ccc1Cl	11.3% (active)	63.4
Cc1cc(C)n(-c2nc(NC(C)C)nc(NC(C)C)n2)n1	43.1% (active)	41.4
CC1Cc2cc(-c3nn(-c4ccccc4)cc3C=C3SC(=S)NC3=O)ccc2O1 (stereo not given)	27% (active)	38.2
CCOC(=O)c1c(NC(=O)c2c(F)c(F)c(F)c(F)c2F)sc(C(=O)OC)c1C	99.4% (active)	97.6
CCC(C)c1ccc(OCCCCn2ccnc2)cc1 (stereo not given)	100% (active)	100
O=C(CNCCN1CCOCC1)Nc1sc2c(c1C(=O)Nc1ccccc1)CCC2	100% (active)	100
CCCCc1ccc(NC(=O)c2cc3cc(Br)cc(OC)c3oc2=O)cc1	4.42% (active)	82.8
Clc1cc(Br)ccc1OCCCCn1ccnc1	99.4% (active)	99.4
CCCOc1ccc(C2Oc3ccc(Br)cc3C=C2[N+](=O)[O-])cc1OC (stereo not given)	10.3% (active)	37.5
O=C(Nc1ccc(F)c(Cl)c1)C12CC3CCC(CC(C3)C1)C2	100% (active)	97.2
C=CCOC(=O)COc1ccc2cc(-c3ccc(OC)cc3)c(=O)oc2c1	97.2% (active)	98.4

SMILES	inhibition [1]	inhibition [2] [%]
Cc1c(Cl)ccc2sc(N(CCCn3ccnc3)C(=O)C=Cc3cccs3)nc12	99.5% (active)	99.5
O=C1C=C(c2ccccc2)C(=O)c2ccccc21	12% (active)	58.3
CCOc1cc(CNCc2ccccc2OCc2ccccc2)cc(Cl)c1OCC	9.66% (inactive)	-13.6
Brc1ccc(-c2nn(-c3ccccc3)cc2CNCc2ccccc2)cc1	23.1% (active)	39.4
COC(=O)COc1cccc(NC(=O)c2cccc(C)c2)c1	14.1% (active)	40.2
CCCOc1ccccc1NC(=O)Nc1ccc(Cl)c(Cl)c1	0.884% (inactive)	-14.7
CCOC(=O)COc1cc(OCC(=O)OCC)c2c(=O)cc(-c3ccccc3)oc2c1	63.7% (active)	71.2
COc1cc(NC(=O)c2cc3ccccc3o2)ccc1NC(=O)c1ccccc1Cl	2.65% (inactive)	-0.577
O=C(Oc1ccccc1Cl)c1ccc(N2CCOCC2)c([N+](=O)[O-])c1	0.0336% (inactive)	13.4
Cc1cc(NC(=O)c2ccc([N+](=O)[O-])o2)c(C)cc1I	88% (active)	92
CCOC(=O)CSc1cc(C)nc2ccc(C)cc12	96.8% (active)	99.3
N=c1c2c(-c3ccccc3)c(-c3ccccc3)n(Cc3ccco3)c2ncn1Cc1ccco1	71% (active)	61.5
CC(=O)N(C)c1ccc(OCC(O)Cn2c3ccc(Cl)cc3c3cc(Cl)ccc32)cc1 (stereo not given)	0.0147% (inactive)	-14.7
O=C(Nc1nnc(-c2ccc(Cl)s2)o1)c1ccc([N+](=O)[O-])o1	95.4% (active)	87.9
Cc1ccc(C(C)C)c(OCCCCn2ccnc2)c1	98.9% (active)	100
CC(=O)Oc1c(C(=O)c2ccccc2)sc2ccccc12	79.9% (active)	52.4
O=C(CC12CC3CC(CC(C3)C1)C2)Nc1ccc(N2CCOCC2)c(Cl)c1	33.8% (active)	-14.8
c1ccc(CCNc2nc(-c3ccccn3)cs2)cc1	87.2% (active)	86.6
O=C(OCn1nnc2ccccc2c1=O)c1ccccc1	40.5% (active)	44.9
CC1CCc2sc3ncnc(NCCc4ccccc4)c3c2C1 (stereo not given)	35.8% (active)	35.3
C=CCc1cc(Cl)ccc1OCCCCn1ccnc1	100% (active)	100
Cc1cccc(C(=O)Nc2sc3c(c2C(=O)N2CCCC2)CCC3)c1	-0.854% (inactive)	-7.24
CC(C)(C)C(=O)/C=C/Nc1ccccc1O	99.2% (active)	98.5

SMILES	inhibition [1]	inhibition [2] [%]
Cc1cc(C(C)(C)C)ccc1OCCOCCn1ccnc1	99.2% (active)	100
COc1cc(OC)cc(C(=O)NC(=S)N2CCCCCC2)c1	3.24% (inactive)	-3.75
O=C(NCc1ccc2c(c1)OCO2)c1cnn2c1NC(c1cccs1)CC2C(F)(F)F (stereo not given)	100% (active)	94.1
Cc1ccc(C2CC(C(F)(F)F)n3nc(C(=O)NCc4ccco4)cc3N2)cc1 (stereo not given)	80% (active)	76.1
O=C(Oc1cccc2cccnc12)c1ccc(S(=O)(=O)N2CCCCC2)cc1	99.4% (active)	100
O=Cc1ccc2oc3nc4n(c(=O)c3c(=O)c2c1)CCCS4	96.9% (active)	95.6
O=C(Nc1cccc(Br)c1)c1ccc(-c2ccc(Cl)cc2)o1	8.23% (inactive)	21
Cc1cc(C)c2nc(NNC(=O)c3cc4ccccc4oc3=O)sc2c1	46.2% (active)	86.5
CC12CC3CC(C)(C1)CC(C(=O)Nc1nc4ccccc4s1)(C3)C2	98.3% (active)	97.6
Cc1ccc(-c2nnc(NC(=O)c3ccc(Cl)s3)o2)c(C)c1	86.1% (active)	75.4
O=c1c2cccc3c2c(nn1CCN1CCCCC1)-c1ccccc1-3	-22.6% (active)	56.2
c1ccc(Nc2nc(-c3ccccn3)cs2)cc1	88.2% (active)	91.8
Cc1ccc(C(C)C)cc1OCCCCn1ccnc1	100% (active)	99.6
CC1=NN(C(=S)Cc2ccccc2)C(C)(O)C1 (stereo not given)	5.87% (inactive)	14.6
O=c1c2ccccc2[nH]c(=S)n1CCCN1CCN(c2cccc(Cl)c2)CC1	14.1% (inactive)	-11.2
Cc1ccc(-c2nnc(NC(=O)c3ccc([N+](=O)[O-])s3)o2)c(C)c1	41.9% (active)	72.9
Cc1ccc(-c2nc(NC(=O)CO)cs2)cc1	99.1% (active)	100
CC1CCN(C(=O)COC(=O)c2cc3ccccc3cc2O)CC1	75.2% (active)	96
O=C(Cn1nc(CNc2ccc(Cl)cc2)[n+]2c1CCCCC2)c1ccc(Br)cc1	92.9% (active)	94.4
CCOC(=O)CSc1ncc(-c2cccc(Cl)c2)cn1	15% (active)	70.5
O=C(C1CCN(c2nnc(-n3cccc3)s2)CC1)N1CCc2ccccc2C1	70.1% (active)	84.1

— PubChem BioAssay AID1259417 (TB Discovery Research, Infectious Disease Research Institute, 2018)
